Data as given in PubChem BioAssay (NCI).
Compounds without any hit were thinned out: in the full panel of roughly 79,000, 15% have a hit. A number with no mark means an inactive call. The source made the active and inactive calls. Rule as the data show it: active = growth inhibition above about 70%; inactive = the rest.

How the values were obtained:
[1] = NCI Yeast Anticancer Drug Screen. Data for the rad50 strain (AID 155);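 also: 0% = growth of vehicle-only cultures of the same strain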; conditions: S. cerevisiae rad50 strain growth inhibition; at 50.0 µM; active compounds read high
Summary of the method: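 Readout: growth inhibition relative to vehicle-treated cultures. Compound exposure was carried out in a genetically defined yeast strain deficient in DNA damage repair.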

[2] = NCI Yeast Anticancer Drug Screen. Data for the mec2-1 strain (AID 157); conditions: S. cerevisiae mec2-1 strain, at 50.0 µM, active compounds read high
Summary of the method: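 Using mec2-1 yeast: add compound, measure growth, express inhibition versus vehicle-treated cultures.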

[3] = NCI Yeast Anticancer Drug Screen. Data for the sgs1 mgt1 strain (AID 161);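 also: 0% = growth of cultures given vehicle only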; conditions: S. cerevisiae sgs1 mgt1 strain, at 50.0 µM, active compounds read high
Summary of the method: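 Percent growth inhibition was derived by comparing compound-exposed mutant yeast with vehicle-exposed cultures. The strain carries alterations in DNA damage repair.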

[4] = NCI Yeast Anticancer Drug Screen. Data for the cln2 rad14 strain (AID 165);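 also: 0% = growth equal to vehicle treated cultures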; conditions: S. cerevisiae cln2 rad14 strain, at 50.0 µM, active compounds read high
Summary of the method: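 Yeast strain cln2 rad14, bearing defects in cell cycle control and DNA repair, serves as the test system; values reflect growth inhibition compared with vehicle.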

[5] = NCI Yeast Anticancer Drug Screen. Data for the bub3 strain (AID 167); conditions: S. cerevisiae bub3 mutant strain, at 50.0 µM, active compounds read high
Summary of the method: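 Readout: yeast growth inhibition, expressed relative to vehicle-only wells. The test organism is a mutant strain from a panel with lesions in DNA repair or checkpoint genes.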

[6] = NCI Yeast Anticancer Drug Screen. Data for the mlh1 rad18 strain (AID 175); conditions: S. cerevisiae mlh1 rad18 strain growth inhibition; at 50.0 µM; active compounds read high
Summary of the method: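 Steps: expose repair-defective yeast to compound; measure growth; express inhibition against vehicle-treated controls.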

| SMILES | growth inhibition [1] | growth inhibition [2] | growth inhibition [3] | growth inhibition [4] [%] | growth inhibition [5] | growth inhibition [6] |
| --- | --- | --- | --- | --- | --- | --- |
| O=[N+]([O-])c1ccc(-c2nnc(C34CC5CC(CC(C5)C3)C4)o2)cc1 | -26.7% | -1.2% | -13.4% | -5.9 | -11.2% | -30.1% |
| Cn1c(=O)c2c(nc(Br)n2CC(=O)c2ccc([N+](=O)[O-])cc2)n(C)c1=O | 24.8% | 16.1% | 22.1% | 18.9 | 0.55% | 27.4% |
| CN=C(NN)NS(=O)(=O)c1cc(C)c(Cl)cc1S | -12.6% | -22.8% | -11.7% | -10.9 | 3.4% | 7.05% |
| COC1CCC(C(C)=O)C(C#N)(C#N)C1(C#N)C#N (stereo unspecified) | -6.3% | -1.25% | -12.1% | -4.95 | -12.5% | -13.8% |
| O=[N+]([O-])c1ccc(Sc2cccs2)c([N+](=O)[O-])c1 | -12.8% | 28.9% | 18.9% | 4.1 | 13.9% | 57% |
| COC1CC(NC(=O)c2ccccc2)C(O)C(C)O1 (stereo unspecified) | 8.65% | 18.3% | 11.6% | 10.6 | 0.8% | 8.5% |
| COc1cc(CO)c(CC(=O)NCCCc2ccccc2)cc1OC | 37.8% | -44.5% | -12.5% | -2.85 | -14.2% | -47.5% |
| CCCCCCCCCCCCCCCCOc1ccc(OCCCCCCCCCCCCCCC)cc1 | 42.2% | -8.2% | 31.6% | -24.7 | 5.35% | -1.1% |
| O=C(Nc1ccc2c(c1)C(O)c1ccccc1-2)C(F)(F)F (stereo unspecified) | 11.4% | -4.3% | 18.9% | 8.35 | 6.85% | 16.1% |
| CC(=O)Nc1cc(N)ccc1C | 7.15% | 4.45% | 1.65% | -18.2 | 10.6% | -14.3% |
| Cc1cc(=O)n(-c2cncc(Br)c2)[nH]1 | 1.5% | 2.05% | 1.5% | -17.5 | 12.4% | 7.75% |
| NC(=O)C1C=Cc2ccccc21 (stereo unspecified) | -6.1% | -19.3% | -18.4% | -14.1 | -16.8% | -35.6% |
| COC(=O)c1cc(C)c(C)c2c1NC(=O)CNC2=O | -4.1% | -4.2% | 3.95% | 19.8 | -3.7% | 7.95% |
| Cc1nc(-c2ccccc2)cc2c1c(=O)oc1ccccc12 | -14.7% | -30.6% | 4% | 6.3 | -5.4% | -8.55% |
| CCOc1ccc2nc(NC(=O)C(=O)C3C(=O)C(CC4C(=O)c5ccccc5C4=O)C(=O)CC3(C)C)sc2c1 (stereo unspecified) | 31.4% | -1.1% | 14.3% | -29.8 | -29.4% | 8.9% |
| O=C(c1ccccc1)c1cnc2ccccn12 | -2.35% | -2.35% | -3.15% | -15.9 | 5.8% | -8.05% |
| CCOC(=O)C(C)(C)Oc1ccc(N=[N+]=[N-])cc1 | 13.1% | 9.15% | 41.5% | 4.35 | 5.8% | 19.6% |
| COC1CCC2CC3(CCC2(C)C1O)OCCO3 (stereo unspecified) | 1.25% | 0.85% | -1.45% | -12.3 | 26.1% | -14.4% |
| CSc1nc(SC)c2nc(SC)n(-c3ccccc3)c2n1 | -2.7% | -16.1% | 7.85% | -10.3 | 3.85% | -2.75% |
| Cc1ccc(C)o1 | -5.3% | 5.5% | -8.65% | -12.2 | -1.1% | 2.6% |
| N#Cc1cccc(/C=C\C(=O)c2ccccc2)c1 | 22.9% | 8.65% | 5.4% | 17.3 | 61% | 13.9% |

| SMILES | growth inhibition [1] | growth inhibition [2] | growth inhibition [3] | growth inhibition [4] [%] | growth inhibition [5] | growth inhibition [6] |
| --- | --- | --- | --- | --- | --- | --- |
| CCOC(=O)CSc1[nH]c2nc(C)nc(Cl)c2c1C#N | -20.7% | 8.3% | -5.2% | -6.65 | -3.45% | 16.6% |
| O=[N+]([O-])C(=C(N1CCCCC1)N1CCCCC1)/C(Cl)=C(\Cl)Br | -31.5% | 11.2% | 2.7% | -2 | -7.15% | -1.45% |
| COc1ccc(NC(C)=O)c([N+](=O)[O-])c1 | 23.3% | 0.25% | 19.3% | 16.3 | -8.35% | 6.3% |
| COc1ccc(C2S/C(=C\c3cccc(O)c3)C(=O)N2NC(=O)Cc2ccccc2)cc1 (stereo unspecified) | -15.3% | -34.5% | -6.2% | -46.5 | -1.2% | 10.9% |
| O=C(NC(Cc1ccccc1)C(=O)NNc1ccccc1Cl)OCc1ccccc1 (stereo unspecified) | 92.4% (active) | 86.3% (active) | 94.7% (active) | 55.5 | 80% (active) | 89.5% (active) |
| Nc1nnc2c(=O)[nH]cnc2n1 | 2.25% | -8.8% | -29.2% | -14.4 | -12.2% | -7.35% |
| CCC1=NC(C(F)(F)F)(C(F)(F)F)N=C(N2CCOCC2)O1 | 23.8% | 6.15% | 9.2% | 14.4 | 22.4% | 2.2% |
| c1ccc(C(=C2CCC2)c2c3ccccc3cc3ccccc23)cc1 | -10.1% | 9.4% | -7% | 5.8 | -17.9% | -20.1% |
| O=C(O)C1CSC2(CCCC2)N1 (stereo unspecified) | 16.6% | 4.15% | 12.1% | 4.35 | 5.7% | -1.6% |
| Nc1ccc(O)c(N)c1 | 35.1% | 23.5% | 26.6% | 13.9 | -8% | 31.4% |
| Cc1c(O)cccc1C(=O)C[n+]1ccccc1 | 3.85% | -8% | 10.8% | -24.9 | -6.9% | 1.25% |
| Nc1c(-c2nc3ccccc3s2)[n+]([O-])c2ccccc2[n+]1[O-] | 7.45% | 20.6% | 19% | 29.6 | -57.8% | 15.9% |
| COc1ccccc1NC1Oc2cc3c(cc2C(c2cc(OC)c(OC)c(OC)c2)C1C)OCO3 (stereo unspecified) | -16.4% | -26.1% | -1.25% | -0.85 | -2.8% | -5.35% |
| Fc1cccc(Cl)c1/C=N\N=C1c2ccccc2-c2ccccc21 | -8.1% | 21.9% | -22.4% | -20.1 | -57.8% | -15.8% |
| Cc1ccc(S(=O)(=O)ON/N=c2\ccn(C)c3ccccc23)cc1 | 38.1% | 12.6% | 19.1% | -4.85 | 8.05% | 16.6% |
| O=C(NCCCN1CCN(CCCNC(=O)Nc2ccc(Br)cc2)CC1)Nc1ccc(Br)cc1 | 27.7% | 10.8% | 38.4% | 12.2 | -1.5% | 23.4% |
| CN(C)S(=O)(=O)c1c(N)ncn1C | 12.7% | 6.85% | -9.1% | 7.25 | 9.65% | 5% |
| Cc1cccc2c1ccc1ccccc12 | 5.55% | 6% | -5.45% | -9 | -9.65% | 9.5% |
| Cc1ccc2c(c1)[nH]c(=S)n2C=C1C(=O)NC(=O)NC1=O | -6.3% | -27.9% | -38% | -10.6 | -7.35% | -15.4% |
| CCCCCCCCCCCCCCCSc1ccc2ccccc2c1 | -17% | 1.35% | -5.2% | -25.2 | -13.8% | -13.5% |
